# Screening results: PubChem, several laboratories
# Cav32 inh – Cav3.2 calcium influx blockers – cell-based, Fluo-4 calcium fluorescence, FDSS, MLSMR library, primary screen; Voltage-dependent T-type calcium channel subunit alpha-1H (Homo sapiens), O95180; Cav3.2-expressing cells; active compounds read low; B-score at 10 µM; hit rate 4% among 100,000; AID 449739, 2010;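 active = single-dose well whose peak fluorescence ratio is a statistical outlier from its plate by either plate-standardised score or position-corrected B-score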
# D1 allo mod – D1 CRE-luciferase signal change, two-sided – cell-based, HEK293 D1, dopamine EC30, D1 allosteric modulator project, primary screen | D(1A) dopamine receptor (Homo sapiens), P21728 | dopamine EC30 potentiation; actives deviate in either direction | B-score at 10 µM | hit rate 5.9% among 58,000 | AID 641, 2007;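 active = luminescence count or its row- and column-corrected plate score outside the 99.7% band of the plate's sample wells, on either side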
# PLAP act – PLAP enzyme activators, biochemical, luminescence, HTS | hit rate 1.2% among 96,000 | Alkaline phosphatase, placental type (Homo sapiens), P05187 | AID 696, 2007 | purified PLAP enzyme, luminescent substrate read-out; active compounds read high | activation fold at 20 µM; in the data active = activation fold above about 2
# Target sequence (P05187 whole entry, looked up): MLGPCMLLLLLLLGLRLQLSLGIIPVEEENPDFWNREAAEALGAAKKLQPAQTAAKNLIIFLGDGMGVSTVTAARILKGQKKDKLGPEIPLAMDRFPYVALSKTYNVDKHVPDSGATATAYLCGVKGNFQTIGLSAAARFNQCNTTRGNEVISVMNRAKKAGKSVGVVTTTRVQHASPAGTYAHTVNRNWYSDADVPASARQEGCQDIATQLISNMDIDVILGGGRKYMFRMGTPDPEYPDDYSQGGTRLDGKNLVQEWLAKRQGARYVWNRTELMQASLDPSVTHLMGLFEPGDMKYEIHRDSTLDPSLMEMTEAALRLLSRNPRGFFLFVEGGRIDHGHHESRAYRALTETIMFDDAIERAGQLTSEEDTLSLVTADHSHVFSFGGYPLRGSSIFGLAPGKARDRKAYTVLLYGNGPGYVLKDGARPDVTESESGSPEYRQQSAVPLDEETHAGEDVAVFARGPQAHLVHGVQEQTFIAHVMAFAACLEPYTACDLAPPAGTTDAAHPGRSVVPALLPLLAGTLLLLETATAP
# PostGolgi ctrl – growth inhibition of yeast control strain, primary screen, counter-screen for post-Golgi transport modulator project; inhibition, % at 10 µM; hit rate 5% among 98,000; efflux-deficient yeast background strain, growth absorbance A615, 16 h
# hDAT+cocaine – changed hDAT dopamine uptake under cocaine IC80, either direction, primary screen, cocaine antagonist project, cell-based, LLC-PK1 hDAT, [14C]-dopamine uptake, MLSMR. B-score at 10 µM. LLC-PK1 hDAT cells, [14C]-dopamine uptake with cocaine IC80; actives deviate in either direction. Sodium-dependent dopamine transporter (Homo sapiens), Q01959. hit rate 1.3% among 110,000;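 active = Z score or B-score, a plate-position-corrected score, falls beyond the plate's 99.7% confidence bounds, in either direction; inactive = both scores lie inside the 99.7% bounds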;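 also: scored against the spread of the other compound wells on the same plate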
# PostGolgi yeast – phenotypic screen on post-Golgi transport, primary screen; post-Golgi transport phenotypic cell assay; inhibition, % at 10 µM; hit rate 0.9% among 98,000;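 also: yeast cells grown in 1536-well plates; yeast grown about 18 h at 30C before absorbance read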
# * marks the source's active call; other numbers are inactive results; . = not tested or not shown. Sampled rows, rich in hits. Any-hit rate of the full collection: about 12%. Rule as the data show it, unless noted: active = inhibition above about 30%; inactive = the rest.
SMILES,Cav32 inh,D1 allo mod,PLAP act,PostGolgi ctrl,hDAT+cocaine,PostGolgi yeast
CCCCn1c(/N=C/c2cc(OC)ccc2O)nc2ccccc21,-0.00694,-0.81,0.8,2.9,2.66*,13.8
COc1ccc2c(c1)c(=O)oc1cc(OCC(=O)N3CCc4ccccc4C3)ccc12,-3.3,.,1.1,-1.6,1.81,-0.8
CSc1nc(Oc2ccc(=O)n(C)n2)nc(N(C)C)n1,-0.158,.,0.9,2.7,.,-20.7
Cc1nc(-c2ccccc2)sc1C(=O)CSc1ccccc1,0.311,.,1.1,30.2*,1.47,-9.3
Cn1c(=O)c2c3c(sc2n2c(SCC(N)=O)nnc12)CC(C(C)(C)C)CC3 (stereo not drawn),4.19*,.,1.5,11.3,0.555,2.8
Cc1ccc2c(c1)SC1=NC(c3ccccc3)(C(F)(F)F)NC(=O)N12 (stereo not drawn),.,.,0.9,17.1,.,20.2
CCN(C(=O)CSc1nnc(Cn2nnc3ccccc32)o1)c1nc(-c2ccccc2)cs1,-1.29,-0.525,1,35.1*,-0.35,0.2
Cc1cc(O)c(C(C)C)cc1NC(=O)c1cccc(Cl)c1,-2.34,.,0.9,12.1,-0.187,-0.8
OC(COc1ccc2ccccc2c1)CN1CCN(c2ccc(F)cc2)CC1 (stereo not drawn),-0.567,-1.13,1.2,19.8,-0.0166,0.7
CCN(Cc1cc2cc(OC)ccc2[nH]c1=O)C(=O)c1ccncc1,0.167,0.243,0.9,0.0,-0.504,-4.1
O=C(Nc1ccccc1-c1ccccc1)c1ccc(NC(=O)c2ccco2)cc1,-5.52*,.,0.8,16.3,-0.514,2.4
C/C(N)=C(/C#N)C(=O)CSc1nc2ccc(C)cc2[nH]1,0.358,-2.59*,1.9,11.2,0.0148,0.9
CCOC(=O)C(=CN(CCc1ccccc1)CC(=O)OC)C(=O)OCC,0.864,.,.,.,-0.452,.
O=C(NCc1ccccc1)C(c1ccc(F)cc1)N(Cc1ccc2c(c1)OCO2)C(=O)Cn1nnc(-c2cccs2)n1 (stereo not drawn),-5.12*,.,.,.,0.0206,.
Cc1ccccc1Cn1cc(/C=N/n2cnnc2)c2ccccc21,3.26,-0.0227,0.9,28.4,0.0915,4.0
O=C(Nc1nc(N2C(=O)c3ccccc3C2=O)n(-c2ccccc2)n1)c1ccc(Cl)cc1,-1.78,.,1.9,35.1*,-0.855,1.8
Cc1cc(C)n(-c2cc(N3CCOCC3)nc(-c3ccccc3)n2)n1,-0.326,0.356,1,42.1*,0.456,0.1
COC(=O)c1c(C)nn(-c2ccccc2)c1N,.,3.1,.,.,.,.
CC1Cc2ccccc2N1C(=O)CSc1nc2c(c(=O)n(C)c(=O)n2C)n1Cc1ccc(F)cc1 (stereo not drawn),0.329,.,.,.,-6.93*,.
CN(Cc1ccccc1)Cc1nc2c(c(=O)n(C)c(=O)n2C)n1Cc1ccccc1Cl,-2.63,0.567,1.5,39.9*,-0.00862,0.6
COc1ccc(S(=O)(=O)N2CCCC(C(=O)N3CCCCCC3)C2)cc1 (stereo not drawn),0.529,0.123,1.6,66.2*,-0.0206,-3.5
CCCCCCCCCOC(=O)C[n+]1csc(CCO)c1C,2.04,.,0.7,63.9*,-1.16,14.5
Cc1ccc(N=C(NOCc2ccc(Cl)cc2Cl)c2nonc2N)c(C)c1,-1.07,.,0.2,26.7,0.176,-4.6
O=C(NCc1ccco1)c1sc(=S)n2c1[nH]c(=O)c1ccccc12,-2.66,-0.95,1.3,32.3*,-0.808,-6.8
CCS(=O)(=O)NCCc1csc(-c2ccccc2)n1,0.191,-0.164,0.9,6.7,0.00199,10.4
SMILES,Cav32 inh,D1 allo mod,PLAP act,PostGolgi ctrl,hDAT+cocaine,PostGolgi yeast
Cc1ccc(Cn2c(SCC(C)C)nc3c2c(=O)n(C)c(=O)n3C)cc1,-1.62,0.0966,1.1,29.5,-0.507,34.5*
Cc1cc(NC(=O)c2c(F)cccc2F)n(-c2nc3ccccc3[nH]2)n1,-0.601,.,1.2,30.0*,0.664,-0.7
COc1cc2c(cc1NC(=O)CSc1nnc(Cc3cccs3)n1C)oc1ccccc12,-1.53,.,1.8,34.6*,2.15,-9.0
COc1ccc(C2/C=C\CN(C(=O)Oc3ccc(C(F)(F)F)cc3)CC(=O)N2Cc2ccc(F)cc2)cc1 (stereo not drawn),-0.307,.,.,.,-0.187,.
COC(C[C@@H]1O[C@@H]1[C@@H](O)COCc1ccccc1)OC,-2.93,.,.,.,0.913,.
C=CCNC(=O)c1onc(CSc2ccc(C(C)C)cc2)c1C(=O)O,-0.854,.,1.3,33.1*,-0.683,-3.8
O=C(c1ccc(Cl)cc1Cl)C1(n2cncn2)Oc2ccccc2C1O (stereo not drawn),-2.7,-0.644,0.9,96.0*,-0.033,100.2*
CCCCN(CCCC)C(=O)CSc1nnc2n(C)c(=O)c3c4c(sc3n12)CCCC4,-3.73,.,.,33.8*,0.0987,3.8
COC(=O)c1ccccc1NC(=O)C1CCCN(S(=O)(=O)c2ccccc2)C1 (stereo not drawn),-0.619,-0.129,0.8,41.2*,0.00113,-7.3
CS(=O)(=O)c1ccc(CNC(=O)C2(C(F)(F)F)C/C(=C\Cc3ccccc3)CCCO2)cc1 (stereo not drawn),-2.11,.,.,.,0.442,.
Clc1ccc(Cn2ncc3c(NCc4ccco4)ncnc32)c(Cl)c1,-5.78*,-0.518,1.1,39.3*,0.157,6.2
O=C(NCc1ccccc1)N1CCN(c2ccc(Cl)c(Cl)c2)CC1,-5.21*,0.00225,1,11.1,-0.507,-1.8
CC(C)NC(=O)COC(=O)c1ccc(Cl)c(S(=O)(=O)N2CCCC2)c1,-0.694,.,1,31.9*,0.1,-3.1
Cc1cccc2sc(NC(=O)C3c4ccccc4Oc4ccccc43)nc12,-3.34*,.,0.9,57.6*,-0.499,53.0*
S=c1[nH]cc(-c2ccccc2)n1-c1ccccc1,1.01,.,1,6.5,0.227,1.6
CC(C)(C)N=C1NC(=NC(C)(C)C)c2ccccc21,-0.62,-5.33*,0.8,8.5,-0.555,-1.6
CCOc1ccccc1Oc1c(C)oc2c(CN3CCN(C)CC3)c(O)ccc2c1=O,-2.06,.,1.2,0.4,0.69,-6.5
CCCn1c(CN(C)Cc2ccccc2)nc2c1c(=O)n(C)c(=O)n2C,-0.314,-2.57,.,.,-0.953,.
Cc1cc(C)cc(CC(Cc2nc3ccccc3[nH]2)c2nc3ccccc3[nH]2)c1 (stereo not drawn),-6.67*,.,4,9.8,1.12,-6.9
Cc1nc2sc(C(=O)O)c(N)c2c2c1COC(C)(C)C2,0.814,1.1,1.4,8.9,-0.553,-9.0
CCC(=O)Nc1nnc(CSCc2ccc(F)cc2)s1,0.294,.,1,-1.3,0.363,-9.3
Nc1ccc(Oc2ccc3nc(-c4ccccc4)c(-c4ccccc4)nc3c2)cc1,-1.14,.,0.9,56.1*,0.0159,102.9*
